Our source for the activation values is PubChem BioAssay AID624126 (The Scripps Research Institute Molecular Screening Center, 2012).

Molecules are shown by their SMILES. Among all 360,000 compounds or so, about 1,400 (0.39%) were called active. Many of the other results were omitted from the sample, so actives are more common in it than they were. Unmarked numbers belong to inactive results.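 The calls were made as follows: active = activation above its plate's cutoff, the mean activation of sample wells plus 3 SD; inactive = the rest.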

The target of this experiment is Muscarinic acetylcholine receptor M4 (Homo sapiens) (UniProt P08173). The experiment in a line: human M4 muscarinic receptor positive allosteric modulators, primary screen, CHO-K1 cells, Fluo-8 calcium fluorescence (AID 624126). As to conditions: CHO-K1 hM4/Gqi5, Fluo-8 calcium fluorescence, ACh EC20; at 3 µM; stronger effect = higher value; 0% = ACh EC20, 100% = maximal ACh.
Muscarinic acetylcholine receptor M4 (Homo sapiens), sequence (P08173 whole entry, looked up): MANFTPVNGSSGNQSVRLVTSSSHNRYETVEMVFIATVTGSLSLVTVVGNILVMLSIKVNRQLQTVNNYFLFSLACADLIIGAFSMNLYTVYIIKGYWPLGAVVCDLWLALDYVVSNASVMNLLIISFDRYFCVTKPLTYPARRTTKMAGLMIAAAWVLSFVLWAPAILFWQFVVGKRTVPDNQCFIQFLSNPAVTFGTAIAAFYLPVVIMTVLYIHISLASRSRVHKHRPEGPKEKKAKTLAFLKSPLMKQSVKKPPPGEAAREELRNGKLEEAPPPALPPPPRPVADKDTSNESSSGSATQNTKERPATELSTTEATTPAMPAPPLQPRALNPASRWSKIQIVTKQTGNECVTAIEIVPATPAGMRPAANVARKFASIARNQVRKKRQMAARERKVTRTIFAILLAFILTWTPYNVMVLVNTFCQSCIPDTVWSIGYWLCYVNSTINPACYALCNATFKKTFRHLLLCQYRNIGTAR
In the case of `O=C(CSc1nnnn1-c1ccccc1)NCc1ccco1`, the activation was -4.53%.
As to `CCN1CN(Cc2ccccc2)CNC1=S`, the activation is 10.7%.
The same measure for `N/C(=N\OC(=O)CCc1ccccc1)c1ccc(Cl)cc1`: 12.9%; for `Cc1ccc(C)c(NC2=NCC(=O)N2c2ccc3c(c2)OCCO3)c1`: -2.16%.
For `O=C(OCC(=O)N(CCc1ccccc1)Cc1ccccc1)c1ccccc1[N+](=O)[O-]` the value was -11%.
For `COc1ccc(-c2oc3ncn(Cc4ccco4)c(=N)c3c2-c2ccc(OC)cc2)cc1` the value was -6.61%; for `Cc1cc(C)c(OCCN2CC(C)OC(C)C2)c(Br)c1` (configuration not stated), 20.4% (active).
Consider `CCc1ccccc1OCC(=O)Nc1ccc2c(c1)OCCO2`, for which the activation is -2.66%.
For `CC(C)N=C1CCCC1C(=S)SSC(=S)C1CCCC1=NC(C)C` (configuration not stated), the activation is 7.38%.
As to `CCCCN1C(=O)C(CC(=O)NCc2cccs2)CC(C(=O)N2CCCCCC2)=C1C` (configuration not stated), the activation is 0.62%.
The same measure for `CCn1c(SC(C)C(=O)Nc2ccc(N3CCOCC3)cc2)nnc1-c1ccco1` (configuration not stated): 1.69%; for `Nc1nnc(C2CCCC2)s1`: -4.96%.
Consider `CC1=C(C(=O)N2CCOCC2)CC(CC(=O)NCc2cccc3ccccc23)C(=O)N1CCC1=CCCCC1` (configuration not stated), for which the activation is 0.96%.
For `CC(=O)NCC(=O)N(C)C(C(=O)Nc1ccc2c(c1)OCCO2)c1ccccc1` (configuration not stated) the value was 16.8% (active); for `CCS(=O)(=O)Nc1cccc(-c2cc(-c3ccccc3)c3cc(C)ccc3n2)c1`, -23%.
The same measure for `CC(NS(=O)(=O)c1ccc(OCC(=O)N2CCCC2)cc1)c1ccccc1` (configuration not stated): 1.05%; for `CCOC(=O)[C@]12CCCC=C1N(Cc1ccc3c(c1)OCO3)C(=O)[C@H](CC(=O)NCc1cccs1)C2`: 23.3% (active).
The same measure for `CC(OC(=O)/C=C/c1ccccc1)C(=O)Nc1ccc(C(N)=O)cc1` (configuration not stated): 5.82%.
On to `NS(=O)(=O)c1cccnc1Nc1cccc(Cl)c1`, for which the activation is 24.9% (active).
For `Cc1cc(NS(=O)(=O)c2ccc(NC(=O)c3cccc(OC(F)F)c3)cc2)nc(C)n1` the value was 3.12%; for `COc1ccc2nc(C)cc(Nc3cccc(C(=O)O)c3)c2c1`, -1.48%.
For `CCOc1ccc(NS(=O)(=O)c2ccc(C(=O)NCC3CCCO3)cc2)cc1` (configuration not stated) the value was -2.16%; for `NC(=S)Nc1c(Cl)cccc1Cl`, 43.9% (active); for `CC(C)Oc1ccccc1C(=O)NC(CO)C(=O)O` (configuration not stated), 7.23%.
For `O=c1c2ccccc2nc2n1C1(CCCCC1)Cc1ccccc1-2` the value was 21.2% (active); for `CCOC(=O)c1c(NC(=O)C2CC=CCC2C(=O)O)sc(C)c1CC` (configuration not stated), 0.65%.
With `Cn1cnc2c1c(=O)n(Cc1ccccc1C#N)c(=O)n2C`, the activation is 1.16%.
As to `CCCC(C)c1nnc(NC(=O)C2CC(=O)N(c3ccc(OCC)cc3)C2)s1` (configuration not stated), the activation was 0.96%.
For `CC1=NN(C(=O)CCCc2ccccc2)C(O)(C(F)(F)F)C1` (configuration not stated) the value was 9.78%; for `COc1ccc2c(-c3ccccc3)cc(SCC(=O)N(C)C3CCS(=O)(=O)C3)nc2c1` (configuration not stated), -1.12%; for `Cc1cccc(N(C)C(=O)c2cc(S(=O)(=O)N3CCCCC3)c[nH]2)c1`, -3.91%.
The same measure for `O=C(NC1CCCC1)C(c1ccc(N2CCOCC2)cc1)N(C(=O)c1ccco1)c1ccccc1F` (configuration not stated): -4.93%; for `Cc1ccccc1C(=O)NNC(=O)CN1C(=O)c2ccccc2C1=O`: 9.49%.
The same measure for `CC(C)Oc1ccc(C(=O)Nc2cc(=O)n(C)c(=O)n2C)cc1`: 5.54%; for `Cc1sc2ncnc(N3CCC(C(=O)Nc4ccc(F)cc4Cl)CC3)c2c1C`: 45% (active).
Regarding `CCN1CCN(CC(=O)Nc2sc3c(c2C#N)CCC3)CC1`, the activation was 17.1% (active).
With `CC(=O)c1ccc(S(=O)(=O)NCCC(=O)N2CCN(c3ccccn3)CC2)cc1`, the activation was 2.49%.
Turning to `OCCCNc1nccc(-c2cc(Nc3cccc(Cl)c3)ncn2)n1`, the activation is 4.57%.
The same measure for `CCOC(=O)c1sc(/N=C/Nc2nc(C)c(C(=O)OCC)s2)nc1C`: 39% (active); for `O=C(NCc1ccccc1Cl)C(=O)NCC1CCCN1S(=O)(=O)c1cccs1` (configuration not stated): -2.08%; for `CN(CC(=O)Nc1c(Cl)cccc1Cl)C(=O)c1ccncc1`: 0.17%.
For `Cc1nc2sc(C(c3ccco3)N3CCC4(CC3)OCCO4)c(O)n2n1` (configuration not stated) the value was 5.78%.
The same measure for `COCCn1c(SCC(=O)N2CCCCCC2)nc2c(c1=O)SCC2`: 28% (active); for `CC(Nc1nc(C(F)(F)F)nc2ccccc12)c1cccs1` (configuration not stated): -11.8%; for `CCOC(=O)c1ccc(S(=O)(=O)N(CCO)Cc2cc3cc(OC)c(OC)cc3[nH]c2=O)cc1`: -7.09%.
Take `Cn1c2ccccc2c(=O)c2c(=O)n(Cc3ccco3)c(COc3ccccc3)nc21`: the activation was 21.8% (active).
With `CCOC(=O)c1sc(NC(=O)CSc2n[nH]c(CC)n2)nc1C`, the activation is -9.01%.
For `Cc1ccc(C(c2sc3nc(C)nn3c2O)N2CCN(c3ccccc3)CC2)cc1` (configuration not stated) the value was 4.41%; for `CC1COc2ccccc2N1C(=O)c1cccnc1Cl` (configuration not stated), -13.4%; for `CCc1ccccc1OCC(=O)Nc1nnc(C2CC2)s1`, 2.68%.
The same measure for `O=C(Nc1ccc2c(c1)OCCO2)C(C1CC1)N1CCC(Cc2ccccc2)CC1` (configuration not stated): -15.2%.
As to `COCc1c(C(=O)OCc2c(C)noc2C)oc2ccccc12`, the activation is -3.78%.
The same measure for `O=C1CCCCC1Sc1ccc(Cl)cc1[N+](=O)[O-]` (configuration not stated): -0.97%; for `Cc1cccc(N(C(=O)c2ccc(CN3CCOCC3)o2)C(C(=O)NC2CCCCC2)c2ccc(F)cc2)c1` (configuration not stated): 15.7% (active).
The same measure for `CCn1c(SCC(=O)NC2CC2)nnc1-c1ccccn1`: -4.53%; for `CCCC[C@@H]1CN=C(N)N1CCc1cc(C(F)(F)F)cc(C(F)(F)F)c1`: -12.2%; for `Cn1cc(CN2CCCCC2c2ccccn2)c(-c2ccc3c(c2)OCCO3)n1` (configuration not stated): 5.23%.
